Bioassay records from PubChem BioAssay.
Compounds with a hit are over-represented: about 0.93% of the library has one in this group of screens.
HIV TAR-Tat = TAR RNA-Tat peptide displacers, HIV-1, primary screen, biochemical, FRET, FAM/TAMRA-labeled Tat; HIV-1 TAR RNA, Tat peptide displacement FRET; active compounds read high; z-score (no concentration beside the values); 100,000 tested, 0.6% active; AID 1259389, 2018; active = z-score of 3 or more in at least 2 runs
CDC25B-CDK2 inh = primary biochemical HTRF screen for blockers of M-phase inducer phosphatase 2 binding to CDK2/cyclin A; 94,000 tested, 0.72% active; AID 1259370, 2018; z-score (concentration not given with the values); HTRF CDC25B-CDK2/CyclinA binding, anti-His/anti-Flag; active compounds read high; in the data active = z-score above about 3.2
* hit, by the source's call; / = not tested or not shown.

SMILES	HIV TAR-Tat	CDC25B-CDK2 inh
O=c1c2ccccc2nnn1C1CCNCC1	0.45	/
CN(C)[C@@H]1C(=O)C(C(N)=O)=C(O)[C@@]2(O)C(=O)C3=C(O)c4c(O)cccc4[C@@](C)(O)[C@H]3[C@H](O)[C@@H]12	22*	/
c1coc(CNCCc2c[nH]c3ccccc23)c1	-0.14	14*
Cc1cccc(CNCCc2c[nH]c3ccccc23)c1	0.75	16*
N=C(N[N+](=O)[O-])N1CCSCC1	/	0.53
Cc1nn(C(C)(C)C)c(C)c1/C=N/OC(=O)Nc1cccc(C(F)(F)F)c1	/	-0.23
CCCCC12CN3CC(C)(CN(C1)C3c1ccccn1)C2=O (stereo unspecified)	-1.3	-0.66
CCC1c2cccn2-c2ccccc2CN1C(=O)Nc1ccc(Cl)cc1 (stereo unspecified)	0.45	/
CC(=O)N1N=C(c2ccc(C)nc2)OC1c1ccc(F)cc1 (stereo unspecified)	0.9	/
Cc1ccc(-n2nc(C)c3c2NC(=O)CSC3c2ccc(OC(C)C)cc2)cc1 (stereo unspecified)	-0.7	-2.5
C=CCOc1ccc(C2SCC(=O)Nc3c2c(=O)[nH]n3C(C)CCC)cc1 (stereo unspecified)	2.5	-0.79
Cc1nn(-c2nc3ccccc3s2)c2c1C(c1ccc(O)c(O)c1)SCC(=O)N2 (stereo unspecified)	6.5*	-1.9
CC(C)[C@]12O[C@H]1[C@@H]1O[C@@]13[C@@]1(C)CCC4=C(COC4=O)[C@@H]1C[C@@H]1O[C@@]13C2=O	-0.48	/
C[C@H](N)[C@H](O)c1ccc(O)c(O)c1	8.2*	/
COc1ccc(-n2nc(C)c3c2NC(=O)CSC3c2cc(OC)ccc2OC)cc1 (stereo unspecified)	0.28	0.94
Cc1o[nH]c(=O)c1CC(N)C(=O)O (stereo unspecified)	/	-1.1
Cc1c2ccncc2c(C)c2c1[nH]c1ccccc12	-7.3	4.2*
NCCc1cc(O)c(O)cc1O	29*	/
Cc1ccc(S(=O)(=O)N[C@@H](CCCCN)C(=O)CCl)cc1	1.2	-1.5
c1ccc2cc(CNCCc3c[nH]c4ccccc34)ccc2c1	/	-1.4
O=C(Nc1cc(F)ccc1F)N(Cc1ccc2c(c1)OCO2)C1CCN(Cc2ccccc2)CC1	-0.26	/
c1cc2c(c(-c3ccsc3)c1)CCNC2	0.36	-1.1
O=C1CC(=O)N(Cc2ccccc2)C(=O)N1	/	-1.4
c1ccc(CNCCc2c[nH]c3ccccc23)cc1	-0.73	1.3
C[C@@H]1NCCc2cc(O)c(O)cc21	19*	/
COc1ccc(-n2nc(C)c3c2NC(=O)CSC3c2cc(Br)ccc2OC)cc1 (stereo unspecified)	0.95	-0.6
COc1cc2c(cc1OC)-c1c(OC)c(OC)cc3c1C(C2)N(C)CC3 (stereo unspecified)	6.3*	-6.7
